Screens: PubChem, National Center for Advancing Translational Sciences (NCATS)
Compounds with a hit are over-represented: about 18% of the library has one in this group of screens.
PLK1 PBD block: inhibitors of human PLK1 polo-box domain binding; Potency, µM, without a hit: max response, negative = inhibition, actives largely listed as inhibitors; Plk1 PBD binding of FITC phosphopeptide, fluorescence polarization; P53350; AID 720504; 360,000 tested, 2.8% active; note: series mostly up to about 57 µM; nearly all actives have a fitted effect of over 65% in size
TDP1 block: blocks human tyrosyl-DNA phosphodiesterase 1 | recombinant TDP1, AlphaScreen DNA substrate cleavage | Potency, µM (doses to about 130 µM), for inactives: at the top dose activity change, negative = inhibition, actives largely listed as inhibitors | 350,000 tested, 0.28% active; note: nearly all actives have a fitted effect of over 40% in size
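Compounds were preincubated with Tdp1 (1 nM final) for 15 min at room temperature before substrate (15 nM final) started a 5 min reaction; beads (10 ug/ml final) were then added for 10 min before AlphaScreen detection.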
VDR inh: vitamin D3 receptor (human) inhibition; VDR-SRC2-3 peptide fluorescence polarization, 2 h; AID 504847; 400,000 tested, 0.93% active; Potency, µM, without a hit: max response, negative = inhibition, most hits filed as inhibitors
Target sequence (P11473 whole entry, looked up): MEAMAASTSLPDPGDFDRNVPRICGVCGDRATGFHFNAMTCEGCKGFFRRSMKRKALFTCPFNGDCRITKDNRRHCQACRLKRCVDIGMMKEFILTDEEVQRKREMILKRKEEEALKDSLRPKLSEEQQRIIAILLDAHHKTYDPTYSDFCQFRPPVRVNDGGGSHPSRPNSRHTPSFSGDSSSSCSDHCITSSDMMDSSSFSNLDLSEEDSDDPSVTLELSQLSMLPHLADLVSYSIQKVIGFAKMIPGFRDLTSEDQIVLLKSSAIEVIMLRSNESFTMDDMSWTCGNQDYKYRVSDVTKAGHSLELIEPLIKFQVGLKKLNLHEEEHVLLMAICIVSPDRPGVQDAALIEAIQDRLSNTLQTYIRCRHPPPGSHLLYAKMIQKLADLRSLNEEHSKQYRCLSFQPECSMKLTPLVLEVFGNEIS
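FP read-out; VDR + SRC2-3 coactivator peptide; 23 nl compound by pintool; 2 h RT incubation; reagents held at 4 deg C, protected from light.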
KAT2A inh: blocks human GCN5L2 histone acetyltransferase | Q92830 | GCN5L2 HAT assay, ThioGlo1 CoA-SH fluorescence | Potency, µM (series often up to 58.9 µM), for inactives: at the highest dose activity change, negative = inhibition, most hits filed as inhibitors | 390,000 tested, 0.21% active | AID 504327
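qHTS, 1536-well. 20nM enzyme, pH 7.5 HEPES/EDTA/Tween-20 buffer; 15 min compound preinc., RT. Start: 75uM H3(1-25), 70uM AcCoA, 50uM ThioGlo1. Read Ex340/Em540 at t=0 (autofluorescence flag) and t=20 min.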
TDP1 cell noCPT: qHTS for Inhibitors of human tyrosyl-DNA phosphodiesterase 1 (TDP1): qHTS in cells in absence of CPT; DT40 Tdp1-/- hTDP1 cells, no CPT, ATP luminescence, 48 h; AID 686978, 2013; 420,000 tested, 15% active; Potency, µM (series often up to 46.2 µM), for the others: at the top dose activity change, negative = growth inhibition, actives largely listed as inhibitors; note: nearly all actives have a fitted effect of over 55% in size
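Growth of hTDP1-complemented DT40 Tdp1-knockout cells is measured by ATP luminescence after at least 48 hr compound exposure at 37 °C, with DMSO substituting for the 20 nM CPT used in the parallel screen.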
DT40 TDP1 CPT: DT40-hTDP1 cell growth loss with CPT | Potency, µM (top dose mostly 46.2 µM), without a hit: at the top dose activity change, negative = growth inhibition, hits mostly inhibitors | AID 686979 | chicken DT40 Tdp1-/-;hTDP1 cells + 20 nM CPT, ATP luminescence, 48 h | 420,000 tested, 12% active; note: nearly all actives have a fitted effect of over 55% in size
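Cell growth measured by CellTiter-Glo luminescence after a minimum 48 h, 37 C compound exposure with 20 nM CPT in Tdp1-knockout DT40 cells stably expressing hTDP1, seeded 400/well; qHTS titration format.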
Starred values were filed as active, the others as inactive; u = inconclusive; x = no result shown; ! = not confirmed by another sample; [ ] = remark or other dose. Calls come from the whole dose curve; as a rule, active = well fitted curve in the direction sought with a large enough effect; inconclusive = small, poorly fitted or top-dose-only effect, or another doubt; inactive = no such curve, though single readings can be large; an effect the other way counts as inactive or inconclusive. % is set by controls: 0 for no effect and ±100 for the full control effect; potency is the fitted concentration of half-maximal effect.

SMILES | PLK1 PBD block | TDP1 block | VDR inh | KAT2A inh | TDP1 cell noCPT | DT40 TDP1 CPT
O=C(NC(=S)Nc1ccc(-c2nc3ncccc3o2)cc1)c1ccccc1F | -6.6% | 10.3% | 12.9% | -15.5% | -2.3% | -5.7%
CC1(C)C[C@H]2C3=CCC4[C@@]5(C)CC[C@H](O)[C@](C)(CO)C5CC[C@@]4(C)[C@]3(C)CC[C@@]2(C)[C@H](O)[C@@H]1O (stereo partly drawn) | -0.4% | 0.1% | -19.5% | -0.4% | u | -5.0%
O=C(CN1CCN(c2ccccc2F)CC1)c1c[nH]c2ccccc12 | -1.5% | 4.9% | 12.9% | -1.7% | u | u
CC1C/C(=N/NC(=O)c2ccc(CSc3nc4ccccc4[nH]3)cc2)CC(C)(C)C1 (stereo not drawn) | -8.9% | 5.5% | -15.9% | 0.1% | -27.4% | -25.7%
Cc1nc2ccccc2n1Cc1ccccc1Br | 1.7% | x | -10.8% | -0.1% | u | u
COc1ccc(CC(=O)Nc2c(C(=O)Nc3ccc(F)cc3)oc3ccccc23)cc1OC | x | 11.5% | 8.3% | -3.5% | 20.6µM* | 11.6µM*
CC[C@@]1(C(=O)OC)N[C@H](CN(C)C(=O)Nc2ccc(C)cc2)[C@@H]2C(=O)N(Cc3ccccc3)C(=O)[C@@H]21 | -10.7% | 3.2% | -11.2% | -5.1% | u | 29.1µM*
CC(Oc1ccc(Br)cc1)C(=O)Nc1ccc(S(=O)(=O)NC2=NCCCCC2)cc1 (stereo not drawn) | -0.7% | x | 6.4% | x | u | u
COc1ccc(Cl)cc1S(=O)(=O)NCc1ccc2c(c1)CCN2C(=O)c1cccc(C)c1 | x | 8.1% | 8.7% | -14.6% | 4.61µM* | 3.26µM*
Cc1ccsc1CNCC(O)c1ccccc1 (stereo not drawn) | -9.0% | x | 19.5% | 0.7% | -24.5% | -24.4%
O=C1c2ccccc2C(Nc2ccc3nc(-c4cccnc4)[nH]c3c2)N1Cc1ccco1 (stereo not drawn) | -2.6% | 5.3% | -9.1% | -3.7% | 7.31µM* | 9.2µM*
COc1ccc(-c2cc(=O)oc3cc(OCC(=O)NCc4ccccn4)ccc23)cc1 | -6.1% | x | -1.0% | -3.4% | 23.1µM* | u
F[B-](F)(F)COc1ccccc1 | 0.0% | x | 1.0% | x | -9.8% | 3.0%
CS(=O)(=O)Nc1cccc(-c2ccc3ncnc(NCc4cccnc4)c3c2)c1 | x | 8.1% | -2.5% | u | u | u
Cc1ccc(-n2nc3c(N4CCC(C(=O)NCc5ccc(C)o5)CC4)nnc(C)c3c2C)cc1 | -7.1% | -14.2% | -1.8% | -11.2% | u | 23.1µM*
O=C(O[C@@H]1OC2COC(=O)c3cc(O)c(O)c(O)c3-c3c(cc(O)c(O)c3O)C(=O)O[C@@H]([C@H]1O)[C@@H]2O)c1cc(O)c(O)c(O)c1 | 9.47µM* | -3.9% | -16.7% | u | u | u
CC(=O)c1ccc(N2CCN(S(=O)(=O)c3ccccc3)CC2)c(F)c1 | -23.8% | 2.5% | 10.7% | -8.4% | -21.7% | -2.2%
O=C(C[n+]1ccc(Cl)c2ccc(Cl)cc21)c1ccc(F)cc1 | x | x | x | x | 3.55µM* | 10µM*
O=C(CC(C(=O)O)c1cccc(Cl)c1Cl)c1ccccc1 (stereo not drawn) | -4.6% | x | -24.9% | u | -11.4% | -5.6%
CCc1nc2ccc(C(=O)NCc3ccc4c(c3)OCO4)cn2c1N(CCC(C)C)CCN(C)C | -7.3% | x | x | x | u | 20.6µM*
Cc1cc2cc3c(cc2nc1SCC(=O)N1c2ccccc2CC1C)OCO3 (stereo not drawn) | -4.0% | 2.4% | 16.4% | -9.8% | 20.6µM* | u
Cc1ccc(Nc2nc(N/N=C/c3c[nH]c4ccccc34)nc(N3CCOCC3)n2)cc1 | -8.7% | 4.6% | -18.8% | -17.7% | 8.2µM* | 20.6µM*
Cc1ccc(OCCn2cc(/C=C3\C(=O)NN(c4ccccc4)C3=O)c3ccccc32)cc1 | -6.6% | 6.7% | -5.9% | -10.1% | 25.9µM* | 16.4µM*
COc1ccc(CNc2nc3ccccc3n2C)c(OC)c1 | -9.9% | 0.0% | -10.5% | 23.4% | 16.4µM* | u
COc1ccc(N=C2C(=O)N3CCCc4cccc2c43)cc1 | -3.9% | 5.6% | -4.8% | -2.1% | u | u
SMILES | PLK1 PBD block | TDP1 block | VDR inh | KAT2A inh | TDP1 cell noCPT | DT40 TDP1 CPT
CCOC(=O)[C@]12CCC=C1N(Cc1ccc3c(c1)OCO3)C(=O)[C@H](CC(=O)NCc1ccc(C)o1)C2 | -21.5% | x | x | x | 23.1µM* | u
CC(C)n1c(N2CCN(CC(=O)Nc3ccc4c(c3)OCCO4)CC2)nc2ccccc21 | 3.2% | 3.8% | 8.6% | -10.3% | u | u
COc1ccc(C2=Nc3ccccc3N(C(=O)c3ccncc3)C2C(=O)NC(C)C)cc1 (stereo not drawn) | -2.8% | x | x | x | -28.5% | u
CC(C)c1ccc(CN2CCC2(C)C(=O)Nc2cnc3ccccc3c2)cc1 (stereo not drawn) | -2.5% | x | x | x | 25.9µM* | 18.4µM*
CC1(Cc2ccc(S(C)(=O)=O)cc2)C(=O)Nc2ccc(Cl)cc21 (stereo not drawn) | -0.1% | x | x | x | -23.9% | 6.3%
CN1CCN(C(=S)NC(=O)c2ccc(C(C)(C)C)cc2)CC1 | -3.5% | 0.6% | -6.4% | -4.9% | u | u
CC1=NN(C(N)=S)C(=O)C1N=Nc1cccc(Cl)c1C (stereo not drawn) | -19.4% | x | -6.2% | -8.1% | 8.2µM* | 13µM*
O=C(C[n+]1ccc2ccccc2c1)c1ccc2ccc3ccccc3c2c1 | -10.1% | x | x | x | 4.11µM* | 3.26µM*
CC1(NC(=O)Nc2cc([N+](=O)[O-])ccc2O)CCS(=O)(=O)C1 (stereo not drawn) | 3.9% | 3.2% | 4.1% | -3.4% | 17.7% | 10.7%
CC1=CC(=O)C(C(C)C)=C/C1=N/OS(=O)(=O)c1ccccc1 | -16.7% | x | -27.2% | -17.9% | 0.581µM* | 0.581µM*
CCN(CC)C(=O)[C@H]1C[C@H](CC(=O)NCCN2CCOCC2)C(=O)N2CCc3c([nH]c4cc(-c5ccco5)ccc34)[C@]12C | 2.7% | 1.9%[56.1 µM] | -16.0% | -1.1% | u | 20.6µM*
CCC(CC)C(=O)Nc1cc(-c2cccc(C)c2)nn1-c1ccccc1 | x | 5.4% | 10.0% | -8.5% | 16.4µM* | 23.1µM*
Nc1ncnc2c1ncn2[C@@H]1O[C@H](C(=O)N[C@@H](CO)Cc2ccccc2)[C@@H](O)[C@H]1O | 3.3% | x | x | x | -11.5% | 0.4%
CN(C)CCNc1ccc(-c2nn(C)c(=O)c3ccccc23)cc1[N+](=O)[O-] | -13.7% | 2.4% | 1.5% | 35.2% | 23.1µM* | u
CCN1C(=O)[C@@H]2[C@@H](c3ccc(-c4ccc(F)cc4)c(OC)c3)N3CCC[C@@]3(C(=O)OC)[C@@H]2C1=O | -2.8% | 3.6% | -11.3% | -4.9% | u | 23.1µM*
c1ccc(COc2cccc(-c3cc4nc(NCCCn5ccnc5)ccn4n3)c2)cc1 | 4.2% | x | x | x | 14.6µM* | u
CN(C)S(=O)(=O)c1ccc(C(=O)NCC2CC2(Cl)Cl)cc1 (stereo not drawn) | 23.8µM* | -2.7% | u | -0.5% | u | u
Cc1ccc(C)c(N2CCN(c3ncnc4c3nc3n4CCCCC3)CC2)c1 | x | -1.2% | 5.1% | -5.9% | u | u
